Reference: PubChem BioAssay AID1159580 (chemical genetic matrix, 2015)
Values joined by “and” are separate entries in the source; they are usually repeats but may differ in a detail not shown here. Equal values may be shown once. Among all 5,500 compounds or so, about 2,000 (36%) were called active. Inconclusive results (about 18%) are left out. Cut-off read from the data, not from the text of the source: active = normalized growth mostly below about 0.91 (no sharp cut-off); inconclusive = no clear call, values can overlap the other calls; inactive = mostly above about 0.92. The list shows a part of the results.

Assay: chemical genetic growth profiling, strain panel (AID 1159580);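 note: tested at 20 µM; growth read once vehicle control cultures reached saturation at 30 °C; 1 = growth at the plate median or of vehicle wells; lower values mean less growth of the strain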
Conditions: S. cerevisiae deletion strains, growth OD

Measured: normalized growth

CCn1cc(C(=O)O)c(=O)c2cc(F)c(N3CCNC(C)C3)c(F)c21 (centres undefined)
inactive: locus YAL013W, strain DEP1, hits give low values 0.989 | locus YAL021C, strain ccr4, hits give low values 0.957 | locus YAL026C, strain drs2, hits give low values 0.974 | locus YAL030W, strain snc1, hits give low values 0.988 | locus YAL040C, strain CLN3, hits give low values 0.984 | locus YBL061C, strain skt5, hits give low values 0.962 | locus YBR009C, strain hhf1, hits give low values 1.01 | locus YBR021W, strain FUR4, hits give low values 0.982 | locus YBR023C, strain chs3, hits give low values 0.986 | locus YBR171W, strain sec66, hits give low values 0.975 | locus YBR229C, strain ROT2, hits give low values 1 | locus YBR231C, strain swc5, hits give low values 0.997 | locus YBR279W, strain paf1, hits give low values 0.975 | locus YCL011C, strain gbp2, hits give low values 0.971 | locus YCL016C, strain dcc1, hits give low values 0.958 | locus YCL029C, strain bik1, hits give low values 0.979 | locus YCL061C, strain MRC1 (second series), hits give low values 0.997 | locus YCL061C, strain MRC1, hits give low values 0.993 | locus YCL069W, strain vba3, hits give low values 0.975 | locus YCR088W, strain abp1, hits give low values 0.964 | locus YDL005C, strain med2, hits give low values 0.97 | locus YDL035C, strain GPR1, hits give low values 0.978 | locus YDL040C, strain nat1, hits give low values 0.981 | locus YDL074C, strain BRE1, hits give low values 1.02 | locus YDL101C, strain DUN1, hits give low values 0.995 | locus YDL134C, strain PPH21, hits give low values 0.985 | locus YDL185W, strain tfp1, hits give low values 0.963 | locus YDL192W, strain arf1, hits give low values 0.992 | locus YDR001C, strain nth1, hits give low values 0.974 | locus YDR069C, strain doa4, hits give low values 0.989 | locus YDR101C, strain arx1, hits give low values 0.988 | locus YDR137W, strain rgp1, hits give low values 0.949 | locus YDR150W, strain NUM1, hits give low values 0.996 | locus YDR159W, strain sac3, hits give low values 0.949 | locus YDR162C, strain NBP2, hits give low values 0.98 | locus YDR195W, strain ref2 0.997 | locus YDR297W, strain sur2, hits give low values 0.978 | locus YDR318W, strain mcm21, hits give low values 0.976 | locus YDR334W, strain swr1, hits give low values 0.975 | locus YDR335W, strain msn5, hits give low values 0.968 | locus YDR363W, strain ESC2, hits give low values 1.01 | locus YDR388W, hits give low values 0.995 | locus YDR392W, strain spt3, hits give low values 0.842 | locus YDR502C, strain sam2, hits give low values 0.986 | locus YEL003W, strain gim4, hits give low values 0.982 | locus YEL037C, strain rad23, hits give low values 0.974 | locus YEL061C, strain CIN8 (second series), hits give low values 0.975 | locus YEL061C, strain CIN8, hits give low values 1.01 | locus YER002W, strain NOP16, hits give low values 0.987 | locus YER015W, strain faa2, hits give low values 0.988 | locus YER016W, strain bim1, hits give low values 0.948 | locus YER110C, hits give low values 0.984 | locus YER111C, strain swi4, hits give low values 0.964 | locus YER155C, strain BEM2 (second series), hits give low values 0.945 | locus YER155C, strain BEM2, hits give low values 0.993 | locus YER167W, strain BCK2, hits give low values 0.971 | locus YFR010W, strain ubp6, hits give low values 1 | locus YGL078C, strain dbp3, hits give low values 0.988 | locus YGL086W, strain mad1, hits give low values 0.995 | locus YGL167C, strain pmr1, hits give low values 0.98 | locus YGL173C, strain kem1, hits give low values 0.993 | locus YGL227W, strain vid30, hits give low values 0.981 | locus YGL240W, strain doc1, hits give low values 1.01 | locus YGL248W, strain PDE1, hits give low values 1.01 | locus YGL253W, strain hxk2, hits give low values 0.98 | locus YGR078C, strain PAC10, hits give low values 1.04 and 1.02 | locus YGR135W, strain pre9, hits give low values 0.953 | locus YGR252W, strain gcn5, hits give low values 0.991 | locus YHR013C, strain ard1, hits give low values 0.984 | locus YHR027C, strain rpn1, hits give low values 1 | locus YHR030C, strain SLT2, hits give low values 0.988 and 1.03 | locus YHR079C, strain IRE1 (second series), hits give low values 0.985 | locus YHR079C, strain IRE1, hits give low values 1.06 | locus YHR094C, strain hxt1, hits give low values 0.993 | locus YHR129C, strain ARP1, hits give low values 0.991 | locus YHR142W, strain chs7, hits give low values 0.948 | locus YHR200W, strain rpn10, hits give low values 0.982 | locus YIL066C, strain RNR3, hits give low values 1.01 | locus YIL073C, strain SPO22, hits give low values 0.867 | locus YIL125W, strain kgd1, hits give low values 0.998 | locus YIR030C, strain dcg1, hits give low values 0.98 | locus YJL092W, strain hpr5, hits give low values 0.99 | locus YJL095W, strain BCK1 (second series), hits give low values 0.968 | locus YJL095W, strain BCK1, hits give low values 1.03 and 1.01 | locus YJL115W, strain asf1, hits give low values 0.967 | locus YJL129C, strain trk1, hits give low values 0.931 | locus YJL134W, strain LCB3, hits give low values 0.987 | locus YJL154C, strain vps35, hits give low values 0.967 | locus YJL164C, strain tpk1, hits give low values 0.975 | locus YJL166W, strain qcr8, hits give low values 0.998 | locus YJL168C, strain set2, hits give low values 0.999 | locus YJL187C, strain SWE1 (second series), hits give low values 1.02 | locus YJR043C, strain POL32, hits give low values 1.01 | locus YJR066W, strain TOR1, hits give low values 0.956
